Tg IFNy HTS: inhibitors of Toxoplasma gondii growth with IFN-gamma; 3.8% of 69,000 active; activity change, negative = inhibition, % (concentration not given with the values); Toxoplasma gondii growth in IFN-gamma-treated host cells; active compounds read low; AID 1259416; in the data active = activity change below about -70%, passing the limit was not always enough;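 note: host cells are HeLa cells infected with Toxoplasma gondii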
* = called active by the depositor; ! = not confirmed by another sample. This excerpt belongs to a sample that is enriched for hits.

`CO[C@H]1CN(C)C(=O)c2cc(NS(=O)(=O)c3cccc(Cl)c3)ccc2OC[C@H](C)NC[C@H]1C` gave Tg IFNy HTS -86*.
Cc1ccc(-c2ccc([C@@H]3[C@@H]4CN(Cc5ccccc5F)C[C@H]3N4)cc2)cc1 was read as Tg IFNy HTS -73*.
Cc1cc(CN2CCCC2)ccc1Oc1cncc(C(=O)N2CCCC2)n1 was read as Tg IFNy HTS 1.
Screening O=c1oc2ccccc2c2c1C(c1ccc3c(c1)OCO3)Nc1ccc3ccccc3c1-2 (centres undefined) returned Tg IFNy HTS 57.
For CCC(CC)C(=O)N1CCCn2cnc(CN3CCCC3=O)c2C1 the results were Tg IFNy HTS 2.
CC(C)n1c(/C=C/[C@@H](O)C[C@@H](O)CC(=O)O)c(-c2ccc(F)cc2)c2ccccc21 was read as Tg IFNy HTS -78*!.
`CC1=C(C(=O)NCCC2=CCCCC2)C2(CCN(S(=O)(=O)c3cccs3)CC2)OC1=O` gave Tg IFNy HTS -3.
`O=C(NCCc1csc(C2CCCN(C(=O)/C=C/c3ccccc3Cl)C2)n1)C1CC1` (centres undefined) gave Tg IFNy HTS -36.
`Cc1nc(C)c(C(=O)Nc2ccc3c(c2)CN(Cc2ccccc2)C3)o1` gave Tg IFNy HTS 0.
For CC1(C)Cc2ccccc2-c2nc(-c3ccccc3)oc(=O)c21 the results were Tg IFNy HTS 6.
CN(Cc1cc(-c2ccncc2)no1)Cc1ccc(Cl)s1 was read as Tg IFNy HTS -13.
`COc1ccc(-c2nnc(-c3nc(NCCc4ccccc4)c4ccccc4n3)o2)cc1` gave Tg IFNy HTS -34.
For CC(C)(C)c1cc(C(=O)NCc2csc3ccc(Cl)cc23)n(Cc2ccccc2)n1 the results were Tg IFNy HTS -61.
`Cc1ccc(CN2CCc3nc(NC(C)C)nc(C)c3C2)s1` gave Tg IFNy HTS -6.
O=C(CCN1CCOCC1)N1CCC(COc2ccc(Cl)cc2)CC1 was read as Tg IFNy HTS -20.
`CCCSCCCNc1nc(-c2nnc(-c3ccc(C)cc3)o2)nc2ccccc12` gave Tg IFNy HTS -26.
`O=C(NCCS(=O)(=O)c1ccc(F)cc1)C1OCCc2ccccc21` (centres undefined) gave Tg IFNy HTS 10.
Screening CN1C[C@@H](NC(=O)C2CCCC2)C[C@H]1C(=O)NCCc1nc2ccccc2[nH]1 returned Tg IFNy HTS 1.
For COc1ccccc1OCC(=O)N1CCC[C@]2(C[C@@H](OC)CO2)C1 the results were Tg IFNy HTS 4.
For CCCN1C(=O)C2(NCCc3c2[nH]c2ccc(OC)cc32)c2cc(Br)ccc21 (centres undefined) the results were Tg IFNy HTS 53.
`CCN(CC)c1ncnc2c1cnn2CC(=O)NCc1ccc(F)cc1F` gave Tg IFNy HTS -104*.
CCn1ncnc1CN1CCC(c2nn(C)c(=O)n2-c2ccccc2)CC1 was read as Tg IFNy HTS -74*.
`Cc1ccc(NC(=O)c2nnn(Cc3nc(-c4ccc(Cl)cc4)oc3C)c2C)c(C)c1` gave Tg IFNy HTS 15.
For CN1CCC(Nc2ncc3ncnc(Nc4ccc(F)c(Cl)c4)c3n2)CC1 the results were Tg IFNy HTS -30.
For CC1(C)[C@@H](O)CC[C@]2(C)[C@H]3C(=O)C=C4[C@@H]5C[C@@](C)(C(=O)O)CC[C@]5(C)CC[C@@]4(C)[C@]3(C)CC[C@@H]12 the results were Tg IFNy HTS 10.
O=C(N(Cc1nc2ccccc2c(=O)[nH]1)Cc1cccs1)C12CC3CC(CC(C3)C1)C2 was read as Tg IFNy HTS -41.
CN(Cc1csc(-c2ccccc2)n1)C(=O)c1cc2n(n1)CCCNC2 was read as Tg IFNy HTS 105.
O=c1cc(-c2ccc(O)cc2)oc2cc(O)cc(O)c12 was read as Tg IFNy HTS 53.
`CCOC(=O)c1cnc(-c2ccccc2)nc1Nc1ccc(C)cc1` gave Tg IFNy HTS 2.
COc1ccc(C[C@H](NC(=O)[C@H](C)NC(=O)CN2CCOCC2)C(=O)N[C@@H](Cc2ccccc2)C(=O)[C@]2(C)CO2)cc1 was read as Tg IFNy HTS -74*.
Clc1cccc(-c2nnc(-c3nc(N4CCCCCC4)c4ccccc4n3)o2)c1 was read as Tg IFNy HTS 61.
For CCCc1cnc(N2CCN(C(=O)c3c(-c4ccccc4)noc3C)CC2)nc1 the results were Tg IFNy HTS -82*.
`COc1cccc(CC2CC(c3ccccc3)=NO2)c1OCc1c(Cl)cccc1Cl` (centres undefined) gave Tg IFNy HTS -96*.
`CN(C)c1ccc(CCNS(=O)(=O)N2CCCC2)cc1` gave Tg IFNy HTS -10.
Screening COCC(=O)N1CCC2(CC1)CC(OCC1CC1)c1ccc(F)cc12 (centres undefined) returned Tg IFNy HTS 3.
O=C(c1cncc(NS(=O)(=O)c2ccc(F)cc2)c1)N1CCOCC1 was read as Tg IFNy HTS 50.
Screening CNCCCCc1cnc(C)c2[nH]c3ccccc3c12 returned Tg IFNy HTS -95*.
Screening CN(C)CC(=O)NCCC1CCCCN1 (centres undefined) returned Tg IFNy HTS -5.
Screening C#CCSc1nccc(-c2sc(COc3ccccc3Cl)nc2C)n1 returned Tg IFNy HTS -23.
For CC(=O)NCc1cnc(C2CCCN2CC(=O)Nc2nccs2)cc1C(F)(F)F (centres undefined) the results were Tg IFNy HTS -12.
`C[C@]12CC[C@@H]3c4ccc(OS(=O)(=O)O)cc4CC[C@H]3[C@@H]1CCC2=O` gave Tg IFNy HTS 1.
Screening Cc1cc(C)cc(NC(=O)CN2C(=O)CCc3cc(S(=O)(=O)N4CCCCC4C)ccc32)c1 (centres undefined) returned Tg IFNy HTS -52.
`CC[C@H](C(=O)N1CCCC[C@H]1C(=O)O[C@H](CCc1ccc(OC)c(OC)c1)c1cccc(OCC(=O)NCCNC(=O)COc2cccc([C@@H](CCc3ccc(OC)c(OC)c3)OC(=O)[C@@H]3CCCCN3C(=O)[C@@H](CC)c3cc(OC)c(OC)c(OC)c3)c2)c1)c1cc(OC)c(OC)c(OC)c1` gave Tg IFNy HTS -72*.
Screening Cc1ccc(-c2nc(C)c(CCNC(=O)C(=O)Nc3ccc(Cl)cc3)s2)cc1 returned Tg IFNy HTS 83.
Screening CCN1c2cc(Cl)ccc2C(=O)NC12CCN(C(=O)Nc1ccc(OC)cc1)CC2 returned Tg IFNy HTS 285.
For COCC1CCC2(CCN(C(=O)COc3ccccc3)CC2)N1C (centres undefined) the results were Tg IFNy HTS 0.
`C[C@H](CO)N1C[C@H](C)[C@H](CN(C)C(=O)NC2CCCC2)Oc2cc(-c3cncnc3)ccc2S1(=O)=O` gave Tg IFNy HTS 44.
`COc1cc2c(cc1-c1nccn1CC1CCCOC1)OCO2` (centres undefined) gave Tg IFNy HTS 115.
`CN(C)c1nc2c(c(=O)[nH]1)CCN(C(=O)C(c1ccccc1)c1ccccc1)C2` gave Tg IFNy HTS 0.
`Cc1c(-c2nnnn2-c2ccc(F)cc2)cnc2cc3c(cc12)OCO3` gave Tg IFNy HTS 78.
For CC(C)C(=O)c1cc2c(s1)CCN2S(C)(=O)=O the results were Tg IFNy HTS -85*.
Screening COc1ccc(NC(=O)Nc2ccc(OC)c(OC3CCCC3)c2)cc1OC1CCCC1 returned Tg IFNy HTS 139.
CCOc1ccc(S(=O)(=O)N2CCC[C@@H]2C(=O)NCCc2csc(C)n2)cc1 was read as Tg IFNy HTS -3.
`Cc1oc2ccccc2c1CNC(=O)Nc1ccc(Br)cc1` gave Tg IFNy HTS -47.
`c1ccn2cc(CN3CCSCC3)nc2c1` gave Tg IFNy HTS 16.
Screening COc1ccccc1OC(C)C(=O)Nc1sc(Cc2ccccc2)c(C)c1C(N)=O (centres undefined) returned Tg IFNy HTS -51.
`Cc1cnc(N2CCC3(CCC(C(=O)NC(C)C)OC3)CC2)nc1` (centres undefined) gave Tg IFNy HTS 0.

Screening results: PubChem BioAssay, Broad Institute
